# Compound activity as filed in PubChem BioAssay.
# This is a sample that favours compounds with a hit; in the whole collection about 2.1% have one here.
# BaF3 tox: counter-screen for JAK2V617F inhibitors: parental Ba/F3 viability inhibitors; CellTiter-Glo ATP luminescence; inhibition, % at 5.6 µM; hit rate 1.1% among 220,000;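 active = inhibition above a per-campaign cutoff, the mean inhibition of all tested compounds plus 3 SD, cut at about 27% in these data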;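 also: 0% = DMSO wells and 100% = JAK Inhibitor I control wells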
# APP transl inh: APP translation inhibition | inhibition, % at 2 µM | SH-SY5Y APP 5'UTR-luciferase reporter, luminescence | AID 1285 | hit rate 0.82% among 190,000;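 active = inhibition above a set limit, derived from the sample mean plus 3 SD, cut at about 45% in these data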
# Ba/F3 V617F tox: lowers viability of Ba/F3 cells expressing EpoR and JAK2V617F; ATP luminescence; inhibition, % at 5.6 µM; hit rate 1.1% among 220,000;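 active = inhibition above the campaign mean plus 3 SD over all tested compounds, cut at about 24% in these data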;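 also: cytokine-independent growth of Ba/F3 cells driven by EpoR plus mutant JAK2; 0% = DMSO-treated cells and 100% = JAK inhibitor I control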
# IEC-6 cytotox: IEC-6 cytotoxicity, counter-screen for KLF5 inhibitors. AID 1825. hit rate 0.78% among 290,000. luminescence viability. inhibition, % at 5 µM;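 also: 0% = plate median of test compound wells and 100% = cytotoxic reference compound wells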
# aSyn UTR inh: 5' untranslated region of α-synuclein, MLPCN primary screen | alpha-synuclein 5'UTR reporter, inhibitor activity | inhibition, % (tested at 7.5 µM) | hit rate 0.82% among 300,000 | AID 1813; in the data active = inhibition above about 60%;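 also: H4 neuroglioblastoma cells stably carrying SNCA 5'UTR luciferase fusion; 0% = DMSO wells and 100% = positive control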
# KLF5 inh: kruppel-like factor 5 inhibition | DLD-1 KLF5 promoter-luciferase reporter, luminescence | inhibition, % at 5 µM | hit rate 0.23% among 290,000;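 active = inhibition above a per-plate limit of that plate's mean compound inhibition plus 3 SD, cut at about 60% in these data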;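 also: 0% = DMSO wells and 100% = LY294002 at 200 µM; higher means less KLF5 promoter-driven luciferase light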
# IEC-6 cytotox cf: confirmation of cytotoxic compounds in rat IEC-6 intestinal epithelial cells; AID 1907; inhibition, % at 5 µM; IEC-6 rat intestinal epithelial viability, luminescence; shares compounds with IEC-6 cytotox; hit rate 63% among 1,900;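 also: 0% = vehicle and 100% = reference cytotoxic drug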
# * = called active by the depositor; . = not tested or not shown. Rule as the data show it, unless noted: active = inhibition above about 22%; inactive = the rest.
SMILES,BaF3 tox,APP transl inh,Ba/F3 V617F tox,IEC-6 cytotox,aSyn UTR inh,KLF5 inh,IEC-6 cytotox cf
C=CCOc1c(Cl)cc(CNc2ccc(C)c(Cl)c2)cc1OC,77*,91*,77*,50*,85*,50,51*
CCOC(=O)Nc1ccc2c(c1)N(C(=O)CCN(CC)CC)c1ccccc1S2=O (configuration not stated),.,.,.,23*,-20,-2,13
O=C(c1ccco1)c1coc2c1cc(O)c1ccccc12,-1,-60,-1,25*,-42,-1,6
O=C(Cc1ccccc1F)Nc1ccc(S(=O)(=O)Nc2ncccn2)cc1,.,.,.,4,-11,-12,.
CC(C)Cn1c(=O)c(C(=O)Nc2cnccn2)c(O)c2ccccc21,0,0,-2,-1,-3,-2,.
CC(C)c1ccc(O)c(NC(=S)NC(=O)c2cccnc2)c1,4,12,3,34*,-49,18,-3
Cc1cc(C(=O)NC2CCCc3c2cnn3-c2ccc(C(C)(C)C)cc2)n[nH]1 (configuration not stated),.,.,.,-7,13,-17,.
O=C(Nc1ccc(N2CCN(C(=O)c3ccccc3)CC2)cc1)c1ccc([N+](=O)[O-])o1,77*,94*,99*,85*,-19,23,35*
CCC1=Nc2cc(C(=O)O)ccc2Sc2ccccc21,5,-8,-6,-4,7,11,.
CCn1c(CCc2ccccc2)nc2ccccc21,.,.,.,7,-76,-45,.
Cc1ccc(NC(=O)CCc2nnc3ccc(N4CCC5(CC4)OCCO5)nn23)cc1F,.,.,.,-1,-3,1,.
O=[N+]([O-])c1ccc(-c2ccc(/C=N/Nc3nc(N4CCCCC4)nc(N4CCCCC4)n3)o2)cc1,7,3,-3,-1,36,-43,.
Nc1ncnc(N)c1N=Nc1ccccc1,.,.,.,36*,112*,-65,19
O=C(Nc1ccccc1F)c1ccc(CNS(=O)(=O)c2cccc(C(F)(F)F)c2)cc1,1,2,-1,-1,-15,3,.
CC(=O)Nc1sc(NC(=O)c2ccc(Cl)cc2)nc1-c1cccs1,5,-9,2,3,-73,-6,.
COC(=O)c1ccc(C)c(NS(=O)(=O)c2ccc(OC)cc2)c1,75*,94*,80*,87*,82*,53,59*
Cc1ccc(C(=O)OCC(=O)N(CC(C)C)c2c(N)n(Cc3ccccc3)c(=O)[nH]c2=O)cc1[N+](=O)[O-],.,.,.,.,4,.,.
CCN(CC)CCNc1nc2c(c(=O)[nH]c(=O)n2C)n1CC(O)COc1ccc(Cl)cc1Cl (configuration not stated),6,18,3,2,3,-39,.
Cc1ccc(Nc2cc(C)nn2-c2nc(C)cc(=O)[nH]2)cc1,98*,92*,100*,101*,28,41,101*
Nc1nc(Nc2cccc3ccccc23)nc(C2CCCC2=O)n1 (configuration not stated),3,-6,2,-2,-10,0,.
Cc1ccc(C(C)NC(=O)c2cc3cc(Br)ccc3oc2=N)cc1 (configuration not stated),.,.,.,-1,-12,-3,.
O=C(NNCc1ccc(O)cc1)c1ccccc1Cl,.,.,.,-4,-43,-105,.
O=C(Nc1ccc(C(=O)N2CCCCC2)cc1)Nc1cccc(Cl)c1,.,.,.,2,-82,-134,.
CCCc1nc2c(sc3nc4c(cc32)COC(C)(C)C4)c(=O)n1Cc1ccco1,7,-8,1,-2,-65,-22,.
COc1cc(C(=O)N(CCN(C)C)CC2CCCN(Cc3ccccc3F)C2)ccc1C (configuration not stated),.,.,.,6,-20,-6,.
SMILES,BaF3 tox,APP transl inh,Ba/F3 V617F tox,IEC-6 cytotox,aSyn UTR inh,KLF5 inh,IEC-6 cytotox cf
Nc1nc(CCl)nc(Nc2cccc3ccccc23)n1,28*,.,100*,91*,-18,-5,8
COc1cccc(NC(=O)c2nc(SC)ncc2Cl)c1,.,.,.,10,-20,-12,.
Oc1ccc2ccccc2c1/C=N/Nc1ccccc1,1,-16,-4,0,-42,-21,.
CN(CCC(=O)Nc1ccc(Cl)cc1)Cc1ccccc1,.,.,.,-1,-2,-23,.
O=C(N/N=C/c1ccco1)c1cc(-c2ccncc2)nc2ccccc12,.,.,.,31*,-27,43,-1
CC(C)NC(=NCc1ccc(Cl)cc1Cl)Nc1ccccc1,.,.,.,4,7,-31,.
CCN(CC(=O)Nc1c(F)cccc1F)C(=O)c1ccc2c(c1)S(=O)(=O)N=C1CCCCCN12,.,.,.,.,1,.,.
CCOc1ccc(-c2cc(C(=O)N/N=C(\C)c3cccnc3)c3ccccc3n2)cc1,.,.,.,36*,-92,-19,11
